# Values without a mark were called inactive. Records with an inconclusive call do not appear. A call without a number means that no potency is given here. The source made the active and inactive calls. Calls follow the shape of the dose curve; as a rule, active = well fitted curve in the direction sought with a large enough effect in the repeat runs; inconclusive = weak or mixed curves; inactive = no such curve, though single readings can be large; an effect the other way counts as inactive or inconclusive.
# Assays:
# [1] = Caspase-3/7 induction in HepG2 cells by small molecules, qHTS assay (AID 1346978); also: nearly all actives have a fitted effect of over 15% in size
# In short: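 Wild-type HepG2 cells, 2,000/well, settled 5 hr at 37 C and 5% CO2, then compound-treated for 17 hr; caspase-3/7 activity read by luminescent Caspase-Glo 3/7 after 30 min at room temperature.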
# [2] = Caspase-3/7 induction in CHO-K1 cells by small molecules, qHTS assay (AID 1346980); also: nearly all actives have a fitted effect of over 15% in size
# In short: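 Wild-type CHO-K1 cells exposed to compounds for 17hr at 37 C, 5% CO2. Caspase-3/7 activity then measured by Caspase-Glo 3/7 luminescence after 30min at room temperature.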
# [3] = Human pregnane X receptor (PXR) small molecule agonists, qHTS cell viability counter screen (AID 1346977); also: nearly all actives have a fitted effect of over 50% in size
# In short: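 Viability counter screen: CellTiter-Fluor signal in PXR-Luc HepG2 cells, 24hr compound exposure, 37C, 5% CO2.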
# [4] = Caspase-3/7 induction in CHO-K1 cells by small molecules, qHTS cell viability counter screen (AID 1346979); also: nearly all actives have a fitted effect of over 35% in size
# In short: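 Viability readout by fluorescence (CellTiter-Fluor) on wild-type CHO-K1 cells exposed for 16hr at 37C and 5% CO2 to compounds delivered in DMSO; reagent incubated 1hr before reading.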
# [5] = Caspase-3/7 induction in HepG2 cells by small molecules, qHTS cell viability counter screen (AID 1346981); also: series mostly up to about 92 µM; nearly all actives have a fitted effect of over 30% in size
# In short: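 Viability determined by CellTiter-Fluor fluorescence in HepG2 wells also used for the luminescent Caspase-Glo 3/7 read. Compounds were present for 16 hr at 37 C, 5% CO2 before reagent addition.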
# [6] = target: Nuclear receptor subfamily 1 group I member 2 (Homo sapiens) (UniProt O75469); experiment: Human pregnane X receptor (PXR) small molecule agonists, qHTS assay (AID 1346982); also: nearly all actives have a fitted effect of over 35% in size; also: potency is read from the fitted curve at half-maximal effect
# Sequence of Nuclear receptor subfamily 1 group I member 2 (Homo sapiens) (O75469 whole entry, looked up): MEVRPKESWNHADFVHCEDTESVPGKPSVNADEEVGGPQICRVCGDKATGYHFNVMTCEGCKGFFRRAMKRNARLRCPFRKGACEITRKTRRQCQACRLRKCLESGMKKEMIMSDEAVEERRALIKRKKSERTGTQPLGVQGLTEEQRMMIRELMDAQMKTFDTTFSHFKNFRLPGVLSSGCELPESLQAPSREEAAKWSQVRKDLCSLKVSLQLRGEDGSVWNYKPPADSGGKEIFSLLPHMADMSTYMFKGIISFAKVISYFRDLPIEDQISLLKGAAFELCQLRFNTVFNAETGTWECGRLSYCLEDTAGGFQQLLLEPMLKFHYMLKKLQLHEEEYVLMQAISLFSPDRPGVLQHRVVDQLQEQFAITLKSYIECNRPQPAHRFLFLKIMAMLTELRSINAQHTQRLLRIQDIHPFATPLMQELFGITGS
# In short: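 Compound-induced hPXR transactivation of a CYP3A4 luciferase reporter was scored in HepG2 PXR-Luc cells over 24 hr at 37 C, 5% CO2, by luminescence.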
# [7] = target: Nuclear receptor subfamily 1 group I member 2 (Homo sapiens) (UniProt O75469); experiment: CYP3A4 induction through human pregnane X receptor (PXR) by small molecules, qHTS assay (AID 1346984); also: nearly all actives have a fitted effect of over 40% in size
# In short: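 Readings come from a luciferase reporter: DPX-2 cells, which are HepG2 cotransfected with PXR and a CYP3A4-promoter construct, were exposed to test compounds for 24 h at 37C before One-Glo detection.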
# [8] = target: Nuclear receptor subfamily 1 group I member 2 (Homo sapiens) (UniProt O75469); experiment: Human pregnane X receptor (PXR) activation by small molecules, qHTS assay (AID 1346985); also: nearly all actives have a fitted effect of over 40% in size
# In short: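 DPX-2 cells (HepG2 co-transfected with a PXR response element and a CYP3A4-promoter luciferase construct) were seeded at 2,000 per well, rested 5 hr at 37C, then exposed to DMSO-dissolved compounds for 24 hr. Activation was read as luciferase luminescence.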
# [9] = target: Nuclear receptor subfamily 1 group I member 2 (Rattus norvegicus) (UniProt Q9R1A7); experiment: Rat pregnane X receptor (rPXR) activation by small molecules, qHTS assay (AID 1346983); settings: rPXR luciferase reporter cells, One-Glo luminescence, 24 h; max activation: active compounds read high; also: nearly all actives have a fitted effect of over 20% in size
# Sequence of Nuclear receptor subfamily 1 group I member 2 (Rattus norvegicus) (Q9R1A7 whole entry, looked up): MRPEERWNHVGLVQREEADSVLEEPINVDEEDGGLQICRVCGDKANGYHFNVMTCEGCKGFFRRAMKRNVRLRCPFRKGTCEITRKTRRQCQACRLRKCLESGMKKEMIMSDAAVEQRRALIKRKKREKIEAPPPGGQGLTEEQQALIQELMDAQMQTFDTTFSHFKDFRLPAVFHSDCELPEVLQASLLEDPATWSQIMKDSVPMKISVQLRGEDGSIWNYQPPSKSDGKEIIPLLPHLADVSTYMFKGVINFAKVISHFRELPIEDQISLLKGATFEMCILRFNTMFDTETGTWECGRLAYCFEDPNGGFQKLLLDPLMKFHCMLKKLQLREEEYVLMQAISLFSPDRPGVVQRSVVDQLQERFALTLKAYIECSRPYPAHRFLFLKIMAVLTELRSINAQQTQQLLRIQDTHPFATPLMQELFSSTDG
# In short: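 Cell-based rPXR activation assay: rPXR cells, 2,000 per well, rested 5hr at 37 C, then exposed to compounds in DMSO for 24 hr at 37 C. Luciferase activity read by One-Glo luminescence after 30 min at room temperature.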
SMILES,Potency [1],Potency [2],Potency [3],Potency [4],Potency [5],Potency [6],Potency [7],Potency [8],max activation [9] [%]
CC(CC1c2ccccc2CCc2ccccc21)CN(C)C (centres undefined),inactive,inactive,–,–,–,–,–,–,–
COc1ccccc1N1CCN(CC(O)COc2cccc3ccccc23)CC1 (centres undefined),inactive,inactive,–,–,–,–,–,–,–
NNC(=O)CP(=O)(c1ccccc1)c1ccccc1,inactive,inactive,inactive,inactive,inactive,inactive,inactive,inactive,–
CCCCOc1ccc(OCCCN2CCOCC2)cc1,inactive,inactive,–,inactive,inactive,21.1 µM (active),inactive,inactive,-1.82
Cc1cc2c(OCC(CNC(C)(C)C)OC(=O)c3ccccc3)cccc2[nH]1 (centres undefined),inactive,inactive,inactive,inactive,inactive,inactive,inactive,inactive,-3.65

# From PubChem BioAssay (Tox21)
